Laboratory results as given in PubChem BioAssay (NCATS).
Results filed as inconclusive are left out. Entries that show only a call come without a potency. Active and inactive are the calls of the source. The call rests on the fitted dose curve; in most records, active means well fitted inhibition curve with a large enough effect; inconclusive means small, poorly fitted or top-dose-only effect; inactive means flat fitted curve, though single readings scatter. Bridge positions count the residues as written; N and C are the ends. Square brackets hold non-standard residues; d marks the D form. Peptide text beside a SMILES is read from it. * marks the point of attachment. Ileψ(thiazoline)Cys = CC[C@H](C)[C@H](N)C1=N[C@H](C(=O)*)CS1; d(aIle) = CC[C@H](C)[C@@H](N)C(=O)O; dOrn = NCCC[C@@H](N)C(=O)O

tested on: CP268; test: qHTS profiling for inhibitors of Plasmodium falciparum proliferation (AID 504749); further: nearly all actives have a fitted effect of over 60% in size; details: P. falciparum in erythrocytes, SYBR Green DNA, 72 h; series mostly up to 12.8 µM
In short: (§1)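 P. falciparum-infected erythrocytes (0.3% parasitemia, 2.5% hematocrit final) were exposed to compounds for 72 h at 37 C in 5% CO2, then lysed with SYBR Green buffer overnight at room temperature; parasite DNA fluorescence was normalized to artemisinin and DMSO controls.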
Potency means the concentration at half of the fitted maximal effect.

Compound	Potency
C[C@@H]1C[C@H]2[C@@H]3C[C@H](F)C4=CC(=O)C=C[C@@]4(C)[C@]3(F)[C@H](O)C[C@]2(C)[C@@]1(O)C(=O)CO	inactive
C[C@H](O)Cn1cnc2c1c(=O)n(C)c(=O)n2C	inactive
CC(=C(CCOP(=O)(O)O)SC(=O)c1ccccc1)N(C=O)Cc1cnc(C)nc1N	inactive
NC[C@@H]1O[C@@H](O[C@H]2[C@H](O)[C@H](O[C@@H]3O[C@H](CO)[C@@H](O)[C@H](N)[C@@H]3O)[C@@H](N)C[C@H]2N)[C@H](N)C[C@@H]1O	inactive
CCc1c(C)[nH]c2c1C(=O)[C@H](CN1CCOCC1)CC2	inactive
C=C1c2c(Cl)ccc(O)c2C(O)=C2C(=O)[C@@]3(O)C(O)=C(C(N)=O)C(=O)[C@@H](N(C)C)[C@@H]3[C@@H](O)[C@H]12	inactive
CC[C@H](C)[C@H](N)C1=N[C@H](C(=O)N[C@@H](CC(C)C)C(=O)N[C@@H](CCC(=O)O)C(=O)N[C@@H](C(=O)N[C@H]2CCCCNC(=O)[C@@H](CC(N)=O)NC(=O)[C@@H](CC(=O)O)NC(=O)[C@@H](Cc3cnc[nH]3)NC(=O)[C@@H](Cc3ccccc3)NC(=O)[C@@H]([C@@H](C)CC)NC(=O)[C@@H](CCCN)NC2=O)[C@@H](C)CC)CS1 ({Ileψ(thiazoline)Cys}-LE[d(aIle)]K[dOrn][d(aIle)][dF][dH][dD][dN]; lactam 4-C)	inactive
O=C(N/N=C\c1ccc([N+](=O)[O-])o1)c1ccc(O)cc1	5.73 µM (active)
CCOC(=O)O[C@@H](C)OC(=O)[C@@H]1N2C(=O)[C@@H](NC(=O)[C@@H](N)c3ccccc3)[C@H]2SC1(C)C	inactive
Cc1cccc(CN2CCN([C@@H](c3ccccc3)c3ccc(Cl)cc3)CC2)c1	inactive
Cc1ccsc1/C=C\C1=NCCCN1C	inactive
O=C(O)COCCN1CCN([C@@H](c2ccccc2)c2ccc(Cl)cc2)CC1	inactive
C#C[C@]1(O)CC[C@@H]2[C@H]3CCC4=CCCC[C@@H]4[C@@H]3CC[C@@]21C	inactive
CC1(C)[C@@H](OC(=O)CCC(=O)O)CC[C@@]2(C)[C@H]1CC[C@@]1(C)[C@H]2C(=O)C=C2[C@H]3C[C@](C)(C(=O)O)CC[C@]3(C)CC[C@@]21C	inactive
C[C@H](CCC(=O)O)[C@H]1CC[C@@H]2[C@@H]3[C@@H](O)C[C@H]4C[C@@H](O)CC[C@@]4(C)[C@H]3CC[C@@]21C	inactive

tested on: CP269; test: as above; details: P. falciparum in erythrocytes, SYBR Green DNA, 72 h; series mostly up to 12.8 µM
In short: as §1

Compound	Potency
C[C@@H]1C[C@H]2[C@@H]3C[C@H](F)C4=CC(=O)C=C[C@@]4(C)[C@]3(F)[C@H](O)C[C@]2(C)[C@@]1(O)C(=O)CO	inactive
C[C@H](O)Cn1cnc2c1c(=O)n(C)c(=O)n2C	inactive
CCCCC[C@H](O)/C=C\[C@@H]1[C@H](O)CC(=O)[C@@H]1CCCCCCC(=O)O	inactive
CC(=C(CCOP(=O)(O)O)SC(=O)c1ccccc1)N(C=O)Cc1cnc(C)nc1N	inactive
NC[C@@H]1O[C@@H](O[C@H]2[C@H](O)[C@H](O[C@@H]3O[C@H](CO)[C@@H](O)[C@H](N)[C@@H]3O)[C@@H](N)C[C@H]2N)[C@H](N)C[C@@H]1O	inactive
CCc1c(C)[nH]c2c1C(=O)[C@H](CN1CCOCC1)CC2	inactive
C=C1c2c(Cl)ccc(O)c2C(O)=C2C(=O)[C@@]3(O)C(O)=C(C(N)=O)C(=O)[C@@H](N(C)C)[C@@H]3[C@@H](O)[C@H]12	inactive
CC[C@H](C)[C@H](N)C1=N[C@H](C(=O)N[C@@H](CC(C)C)C(=O)N[C@@H](CCC(=O)O)C(=O)N[C@@H](C(=O)N[C@H]2CCCCNC(=O)[C@@H](CC(N)=O)NC(=O)[C@@H](CC(=O)O)NC(=O)[C@@H](Cc3cnc[nH]3)NC(=O)[C@@H](Cc3ccccc3)NC(=O)[C@@H]([C@@H](C)CC)NC(=O)[C@@H](CCCN)NC2=O)[C@@H](C)CC)CS1 ({Ileψ(thiazoline)Cys}-LE[d(aIle)]K[dOrn][d(aIle)][dF][dH][dD][dN]; lactam 4-C)	inactive
O=C(N/N=C\c1ccc([N+](=O)[O-])o1)c1ccc(O)cc1	4.55 µM (active)
CCOC(=O)O[C@@H](C)OC(=O)[C@@H]1N2C(=O)[C@@H](NC(=O)[C@@H](N)c3ccccc3)[C@H]2SC1(C)C	inactive
Cc1cccc(CN2CCN([C@@H](c3ccccc3)c3ccc(Cl)cc3)CC2)c1	inactive
Cc1ccsc1/C=C\C1=NCCCN1C	inactive
O=C(O)COCCN1CCN([C@@H](c2ccccc2)c2ccc(Cl)cc2)CC1	inactive
C#C[C@]1(O)CC[C@@H]2[C@H]3CCC4=CCCC[C@@H]4[C@@H]3CC[C@@]21C	inactive
CC1(C)[C@@H](OC(=O)CCC(=O)O)CC[C@@]2(C)[C@H]1CC[C@@]1(C)[C@H]2C(=O)C=C2[C@H]3C[C@](C)(C(=O)O)CC[C@]3(C)CC[C@@]21C	inactive
C[C@H](CCC(=O)O)[C@H]1CC[C@@H]2[C@@H]3[C@@H](O)C[C@H]4C[C@@H](O)CC[C@@]4(C)[C@H]3CC[C@@]21C	inactive
CN1CCO[C@H](c2ccccc2)c2ccccc2C1	inactive
